We go through 31 molecules from paper PMC9911399, “Two distinct binding modes provide the RNA-binding protein RbFox with extraordinary sequence specificity”.

To fix the notation:
T1: RBFOX1 RRM (Homo sapiens, UniProt Q9NWB1 109-208)
T1 sequence: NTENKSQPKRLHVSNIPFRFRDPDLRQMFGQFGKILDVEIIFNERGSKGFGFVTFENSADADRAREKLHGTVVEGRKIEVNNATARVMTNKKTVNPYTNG

B1: CCUUGGG (DNA:RNA)
RNA: GGGAGACCGGAAUUCAGAUUGUCCCCUUGGGUUAAAUCCCGUCGUAGCCACCA
DNA 1: CAATCTGAATTCCGGTCTCCC
DNA 2: TGGTGGCTACGACGGGATT
B2: CGCCUAC (DNA:RNA)
RNA: B1 RNA with C26G, U27C, U28C, G29U, G30A, G31C
DNA 1: CAATCTGAATTCCGGTCTCCC
DNA 2: TGGTGGCTACGACGGGATT
B3: AUGAUGU (DNA:RNA)
RNA: B1 RNA with C25A, C26U, U27G, U28A, G29U, G31U
DNA 1: CAATCTGAATTCCGGTCTCCC
DNA 2: TGGTGGCTACGACGGGATT
B4: GCAUGUA (DNA:RNA)
RNA: B1 RNA with C25G, U27A, G30U, G31A
DNA 1: CAATCTGAATTCCGGTCTCCC
DNA 2: TGGTGGCTACGACGGGATT
B5: GUAUGAG (DNA:RNA)
RNA: B1 RNA with C25G, C26U, U27A, G30A
DNA 1: CAATCTGAATTCCGGTCTCCC
DNA 2: TGGTGGCTACGACGGGATT
B6: GCAUGAA (DNA:RNA)
RNA: B1 RNA with C25G, U27A, G30A, G31A
DNA 1: CAATCTGAATTCCGGTCTCCC
DNA 2: TGGTGGCTACGACGGGATT
B7: GCAUAUA (DNA:RNA)
RNA: B1 RNA with C25G, U27A, G29A, G30U, G31A
DNA 1: CAATCTGAATTCCGGTCTCCC
DNA 2: TGGTGGCTACGACGGGATT
B8: GCAUAAA (DNA:RNA)
RNA: B1 RNA with C25G, U27A, G29A, G30A, G31A
DNA 1: CAATCTGAATTCCGGTCTCCC
DNA 2: TGGTGGCTACGACGGGATT
B9: GCAUUGA (DNA:RNA)
RNA: B1 RNA with C25G, U27A, G29U, G31A
DNA 1: CAATCTGAATTCCGGTCTCCC
DNA 2: TGGTGGCTACGACGGGATT
B10: GCAUAGA (DNA:RNA)
RNA: B1 RNA with C25G, U27A, G29A, G31A
DNA 1: CAATCTGAATTCCGGTCTCCC
DNA 2: TGGTGGCTACGACGGGATT
B11: GUAUGUA (DNA:RNA)
RNA: B1 RNA with C25G, C26U, U27A, G30U, G31A
DNA 1: CAATCTGAATTCCGGTCTCCC
DNA 2: TGGTGGCTACGACGGGATT
B12: GCCAUGA (DNA:RNA)
RNA: B1 RNA with C25G, U27C, U28A, G29U, G31A
DNA 1: CAATCTGAATTCCGGTCTCCC
DNA 2: TGGTGGCTACGACGGGATT
B13: CGCAUGA (DNA:RNA)
RNA: B1 RNA with C26G, U27C, U28A, G29U, G31A
DNA 1: CAATCTGAATTCCGGTCTCCC
DNA 2: TGGTGGCTACGACGGGATT
B14: GGAUGAG (DNA:RNA)
RNA: B1 RNA with C25G, C26G, U27A, G30A
DNA 1: CAATCTGAATTCCGGTCTCCC
DNA 2: TGGTGGCTACGACGGGATT
B15: GCAUGAG (DNA:RNA)
RNA: B1 RNA with C25G, U27A, G30A
DNA 1: CAATCTGAATTCCGGTCTCCC
DNA 2: TGGTGGCTACGACGGGATT
B16: AAUAAUA (DNA:RNA)
RNA: B1 RNA with C25A, C26A, U28A, G29A, G30U, G31A
DNA 1: CAATCTGAATTCCGGTCTCCC
DNA 2: TGGTGGCTACGACGGGATT
B17: GCGUGUG (DNA:RNA)
RNA: B1 RNA with C25G, U27G, G30U
DNA 1: CAATCTGAATTCCGGTCTCCC
DNA 2: TGGTGGCTACGACGGGATT
B18: UCUAACG (DNA:RNA)
RNA: B1 RNA with C25U, U28A, G29A, G30C
DNA 1: CAATCTGAATTCCGGTCTCCC
DNA 2: TGGTGGCTACGACGGGATT
B19: UCCCUGA (DNA:RNA)
RNA: B1 RNA with C25U, U27C, U28C, G29U, G31A
DNA 1: CAATCTGAATTCCGGTCTCCC
DNA 2: TGGTGGCTACGACGGGATT
B20: UCAAAGA (DNA:RNA)
RNA: B1 RNA with C25U, U27A, U28A, G29A, G31A
DNA 1: CAATCTGAATTCCGGTCTCCC
DNA 2: TGGTGGCTACGACGGGATT
B21: UGCAGCC (DNA:RNA)
RNA: B1 RNA with C25U, C26G, U27C, U28A, G30C, G31C
DNA 1: CAATCTGAATTCCGGTCTCCC
DNA 2: TGGTGGCTACGACGGGATT
B22: CGUUGGA (DNA:RNA)
RNA: B1 RNA with C26G, G31A
DNA 1: CAATCTGAATTCCGGTCTCCC
DNA 2: TGGTGGCTACGACGGGATT
B23: GGACCUA (DNA:RNA)
RNA: GGGAGACCGGAAUUCAGAUUGUCCGGACCUAUUAAAUCCCGUCGUAGCCACCA
DNA 1: CAATCTGAATTCCGGTCTCCC
DNA 2: TGGTGGCTACGACGGGATT
B24: CGGGGUC (DNA:RNA)
RNA: B1 RNA with C26G, U27G, U28G, G30U, G31C
DNA 1: CAATCTGAATTCCGGTCTCCC
DNA 2: TGGTGGCTACGACGGGATT
B25: GGGUCUU (DNA:RNA)
RNA: B23 RNA with A27G, C28U, A31U
DNA 1: CAATCTGAATTCCGGTCTCCC
DNA 2: TGGTGGCTACGACGGGATT
B26: GGGGUCU (DNA:RNA)
RNA: B23 RNA with A27G, C28G, C29U, U30C, A31U
DNA 1: CAATCTGAATTCCGGTCTCCC
DNA 2: TGGTGGCTACGACGGGATT
B27: GGGGGUC (DNA:RNA)
RNA: B23 RNA with A27G, C28G, C29G, A31C
DNA 1: CAATCTGAATTCCGGTCTCCC
DNA 2: TGGTGGCTACGACGGGATT
B28: CGGGUCU (DNA:RNA)
RNA: B1 RNA with C26G, U27G, U28G, G29U, G30C, G31U
DNA 1: CAATCTGAATTCCGGTCTCCC
DNA 2: TGGTGGCTACGACGGGATT
B29: CCGGGUC (DNA:RNA)
RNA: B1 RNA with U27G, U28G, G30U, G31C
DNA 1: CAATCTGAATTCCGGTCTCCC
DNA 2: TGGTGGCTACGACGGGATT
B30: UACCUCU (DNA:RNA)
RNA: B23 RNA with G25U, G26A, A27C, C29U, U30C, A31U
DNA 1: CAATCTGAATTCCGGTCTCCC
DNA 2: TGGTGGCTACGACGGGATT
B31: CUGGGAG (DNA:RNA)
RNA: B1 RNA with C26U, U27G, U28G, G30A
DNA 1: CAATCTGAATTCCGGTCTCCC
DNA 2: TGGTGGCTACGACGGGATT

Numbering of substitutions follows the chain as printed; changes in the protein carry UniProt numbers. The full ranking holds about 16,000 sequences; the median of “ka relative to ugcaugu” is about 0.0091, and the highest 2% start at about 0.032. The list comes from a sample in which the highest values are over-represented; it also holds similar and randomly drawn sequences.

The target of this assay is T1, RBFOX1 RRM. As to the kind of experiment: EMSA; HiTS-Eq, 1 nM pool, 10 min; buffer printed only for the single-RNA assays: 10 mM Tris pH 7.5, 150 mM NaCl, 3.4 mM EDTA, 0.001% NP-40, 30 C. As to conditions: tags: His6 N-terminal (pET28a); label: 5' 32P. An outline of the steps: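 Purified RbFox RRM, wild type or mutant, was incubated for 10 min in 50 µL with 1 nM of a 5′-radiolabelled RNA pool carrying 7 randomized nucleotides, whose flanks were annealed to DNA oligonucleotides, over a series of increasing protein concentrations. Unbound RNA was resolved on 8% native PAGE, cut out, reverse-transcribed, barcoded by PCR and sequenced on an Illumina HiSeq 2500. Relative association constants were derived from changes in read counts for each RNA species versus the control reaction and normalised to the cognate motif.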
B1: the binding signal is 0.00389 KA relative to UGCAUGU.

B2: the binding signal was 0.00556 KA relative to UGCAUGU.

Regarding B3, the binding signal was 0.0132 KA relative to UGCAUGU.

Turning to B4, the binding signal was 0.473 KA relative to UGCAUGU.

Take B5: the binding signal was 0.0141 KA relative to UGCAUGU.

B6: the binding signal is 0.594 KA relative to UGCAUGU.

As for B7, the binding signal is 0.0014 KA relative to UGCAUGU.

B8: the binding signal is 0.00438 KA relative to UGCAUGU.

Take B9: the binding signal is 0.0124 KA relative to UGCAUGU.

As to B10, the binding signal is 0.0137 KA relative to UGCAUGU.

Take B11: the binding signal is 0.0125 KA relative to UGCAUGU.

B12: the binding signal is 0.0124 KA relative to UGCAUGU.

As to B13, the binding signal is 0.67 KA relative to UGCAUGU.

With B14, the binding signal is 0.0205 KA relative to UGCAUGU.

For the molecule B15, the binding signal was 0.684 KA relative to UGCAUGU.

Turning to B16, the binding signal was 0.000771 KA relative to UGCAUGU.

For B17, the binding signal was 0.0222 KA relative to UGCAUGU.

As to B18, the binding signal is 0.00601 KA relative to UGCAUGU.

Regarding B19, the binding signal is 0.00782 KA relative to UGCAUGU.

On to B20, for which the binding signal was 0.00287 KA relative to UGCAUGU.

For B21, the binding signal is 0.0108 KA relative to UGCAUGU.

Turning to B22, the binding signal is 0.00714 KA relative to UGCAUGU.

Take B23: the binding signal was 0.0035 KA relative to UGCAUGU.

Regarding B24, the binding signal was 0.0407 KA relative to UGCAUGU.

As for B25, the binding signal was 0.00918 KA relative to UGCAUGU.

B26: the binding signal was 0.0436 KA relative to UGCAUGU.

As to B27, the binding signal is 0.0306 KA relative to UGCAUGU.

Regarding B28, the binding signal is 0.0296 KA relative to UGCAUGU.

Turning to B29, the binding signal was 0.0244 KA relative to UGCAUGU.

For the molecule B30, the binding signal was 0.00134 KA relative to UGCAUGU.

As to B31, the binding signal was 0.0142 KA relative to UGCAUGU.
